Test results published in PubChem BioAssay (EPA / NIEHS).
The source made the active and inactive calls. How the source made its calls: active means hit-call score of the fitted dose curve at least 0.9, where 1 is the maximum; inactive means score below 0.9.

Assay: APR_HepG2_NuclearSize_24hr: Apredica 24-hour HepG2 Assay for Nuclear Size (AID 2282907)
Conditions: high-content imaging, actives raise or lower the signal
Experimental: APR_HepG2_24hr is a cell-based, multiplexed-readout assay that uses HepG2, a human liver cell line, with measurements taken at 24 hours after chemical dosing in a 384-well plate.APR_HepG2_NuclearSize_24hr is one of 10 assay component(s) measured or calculated from the APR_HepG2_24hr assay. It is designed to make measurements of cell phenotype, a form of morphology reporter, as detected with fluorescence intensity signals by HCS Fluorescent Imaging technology.Data from the assay component APR_HepG2_NuclearSize_24hr was analyzed into 1 assay endpoint. This assay endpoint, APR_HepG2_NuclearSize_24hr, was analyzed with bidirectional fitting relative to DMSO as the negative control and baseline of activity. Using a type of morphology reporter, measures of all nuclear dna for gain or loss-of-signal activity can be used to understand the signaling at the nuclear-level. Furthermore, this assay endpoint can be referred to as a primary readout, because this assay has produced multiple assay endpoints where this one serves a signaling function. To generalize the intended target to other relatable targets, this assay endpoint is annotated to the cell morphology intended target family, where the subfamily is organelle conformation.
Cells were treated with dimethyl sulfoxide (DMSO) as a solvent control at a final concentration of 0.5% v/v or with compounds in DMSO with a resulting final DMSO concentration of 0.5% v/v. Compound treatment was done at concentrations of 0.39, 0.78, 1.56, 3.12, 6.24, 12.5, 25, 50, 100, and 200 uM in duplicate on each plate. Cells were treated with compounds for 1, 24, or 72 hr. Carbonyl […] m-chloro-phenylhydrazone (CCCP) and taxol were used as positive controls for mitochondrial function and cytoskeletal stability, respectively; DMSO served as the negative control for this experiment. Cells were fixed by the direct addition of 50 uL formaldehyde in Hank's Balanced Salt Solution (HBSS) to a final concentration of 3.7%. After incubation in the fixation medium for 30 min at room temperature (293-298 K), cells were rinsed twice with HBSS and treated with cell permeabilization buffer (16 uL of 0.5% Triton X-100) for 10 min at room temperature (293-298 K) before labeling. For mitochondrial membrane potential and mitochondrial measurements, pre-fixed cells were incubated with 50 uL of MitoTracker Red CMXRos (Invitrogen) at a concentration of 250 nM for 30 min before fixation. In the remaining cases, post-fixed cells were labeled by incubation with a multiplexed mixture of primary antibodies in HBSS for 60 min at room temperature (293-298 K) to detect immunoreactivity of c-Jun (1:500), phospho-histone H3 (1:100), phospho-histone H2A.x (1:200), p53 (1:400), alpha-tubulin (1:200) and Hoechst 33342 (2 ug/mL). Cells were labeled for multiplexed imaging on two separate plates: a) Hoechst 33342, MitoTracker Red, phospho-histone H3, and alpha-tubulin, and b) Hoechst 33342, phospho-histone H2A.x, and c-Jun. A final rinse with HBSS (50 uL) was performed before analysis. The primary and secondary antibodies for the proteins were phospho-histone H3 (rabbit anti-phospho-histone H3 and FITC-donkey anti-rabbit IgG), phospho-histone H2A.x (mouse anti-phospho-histone H2A.x and FITC-donkey anti-mouse IgG), c-Jun (rabbit anti-phospho-c-Jun and Cy3-donkey anti-rabbit IgG), p53 (sheep anti-p53 and Cy5-donkey anti-sheep IgG), alpha-tubulin (mouse anti-alpha-tubulin and Cy5-donkey anti-mouse IgG). These antibodies are available as the CellCiphr HepG2 assay kit (Millipore).Digital images of each well were captured using a Cellomics ArrayScan VTI (Thermo Scientific Cellomics) (0.8 NA objective, 0.63x optical coupler, and XF-93 filter set) at 20x magnification. The images were acquired using the autofocus feature of the ArrayScan instrument, which entails the following steps. First, the camera focuses on channel 1 (Hoechst 33342), where nuclei are identified. Second, a Z offset of 1 um is used for capturing mitochondria (MitoTracker Red). […]

| SMILES | outcome | AC50 |
| --- | --- | --- |
| O=C(OC[C@H]1O[C@@H](OC(=O)c2cc(O)c(O)c(OC(=O)c3cc(O)c(O)c(O)c3)c2)[C@H](OC(=O)c2cc(O)c(O)c(OC(=O)c3cc(O)c(O)c(O)c3)c2)[C@@H](OC(=O)c2cc(O)c(O)c(OC(=O)c3cc(O)c(O)c(O)c3)c2)[C@@H]1OC(=O)c1cc(O)c(O)c(OC(=O)c2cc(O)c(O)c(O)c2)c1)c1cc(O)c(O)c(OC(=O)c2cc(O)c(O)c(O)c2)c1 | inactive | – |
| C1=CCCC=CCCC=CCC1 | inactive | – |
| C=CC(=C)CCC=C(C)C | inactive | – |
| CC[C@H]1CC[C@H](NCc2cc3c(cc2OC)[C@H]2C[C@H]2C(=O)N3C)[C@H](c2ccccc2)N1 | inactive | – |
| CC(C)=CCCC(C)CCO (stereo not given) | inactive | – |
| CCCCCCCCO | inactive | – |
| C[C@](N)(Cc1ccc(O)c(O)c1)C(=O)O | inactive | – |
| O=P(OC(CCl)CCl)(OC(CCl)CCl)OC(CCl)CCl | – | 48 µM (active) |
| CC(C)(O)c1coc(S(=O)(=O)NC(=O)Nc2c3c(cc4c2CCC4)CCC3)c1 | inactive | – |
| CC/C(=C\C(=N/O)C(N)=O)C(C)[N+](=O)[O-] (stereo not given) | inactive | – |
| Cc1ccc(N)cc1O | inactive | – |
| Fc1ccccc1[C@@H](F)COC1CCC(Nc2ncnc3[nH]ncc23)CC1 (stereo not given in full) | inactive | – |
| COc1ccc2sc(C(=O)Nc3nnn[nH]3)c(OC(C)C)c2c1 | inactive | – |
| CNS(=O)(=O)c1cc(C(=O)N2CCC(CCN3C4CCC3CC(n3c(C)nc5ccccc53)C4)(c3cccc(F)c3)CC2)c(Cl)cc1F (stereo not given) | inactive | – |
| CCOC(=O)COc1ccc2c(c1)CC(NCC(O)c1cccc(Cl)c1)CC2 (stereo not given) | inactive | – |
| CC(C)CCCCCCCOC(=O)CCCCC(=O)OCCCCCCCC(C)C | inactive | – |
| CNCc1ccc(NC(=O)c2c[nH]c3c2C(=O)CCC3)cc1 | inactive | – |
| CCCCC(CC)COC(=O)CCCCCCCCC(=O)OCC(CC)CCCC (stereo not given) | inactive | – |
| CCOC(=O)CC(CC(=O)OCC)(OC(C)=O)C(=O)OCC | inactive | – |
| CC(=O)OCCC(C)C | inactive | – |

| SMILES | outcome | AC50 |
| --- | --- | --- |
| CC(=O)c1ccc2c(c1)[C@H](NC(=O)c1ccc(F)cc1)[C@@H](O)C(C)(C)O2 | inactive | – |
| CCn1nc(Cc2ccccc2)cc1C1CCN(C[C@H]2C[C@H](N(C)[C@@H](C(=O)O)C(C)C)C[C@@H]2c2cccc(F)c2)CC1 | inactive | – |
| O=C(CCCCCCCCc1cccnc1)N1CCC(C=C(c2ccccc2)c2ccccc2)CC1 | inactive | – |
| CC(C)CC(C)(O)C#CC(C)(O)CC(C)C (stereo not given) | inactive | – |
| CN(C)c1ccc(Cc2ccc(N(C)C)cc2)cc1 | inactive | – |
| COCCOCCOCCOC | inactive | – |
| Clc1nc(Cl)c(Cl)c(Cl)c1Cl | inactive | – |
| CCOCCO | inactive | – |
| O=c1[nH]c2ccc(S(=O)CCN3CCC(Cc4ccc(F)cc4)CC3)cc2o1 (stereo not given) | inactive | – |
| CC(C)CCO | inactive | – |
| CC(C)=CCC/C(C)=C\CO | inactive | – |
| O=C1CCCCCN1 | inactive | – |
| Cc1ccc(O)cc1 | inactive | – |
| Cn1c(=O)cc(Oc2ccc(F)cc2F)c2cnc(NCC(C)(C)O)nc21 | inactive | – |
| CCOCCOCCOCCO | inactive | – |
| CCOc1cccc(-n2cc(C(=O)N3CCN(c4cc(C(=O)O)c5ccccc5c4)CC3)nc2-c2ccc(C)cc2)c1 | inactive | – |
| CC(O)CN(CCN(CC(C)O)CC(C)O)CC(C)O (stereo not given) | inactive | – |
| Cn1cnc([N+](=O)[O-])c1Sc1ncnc2nc[nH]c12 | inactive | – |
| COC(=O)c1c(Cl)c(Cl)c(C(=O)OC)c(Cl)c1Cl | inactive | – |
| Cn1c(=O)c2c(ncn2C)n(C)c1=O | inactive | – |
